{"source": "paper PMC11208138", "test_in_all_cases": "cross-link between two proteins; cross-linking mass spectrometry", "key": {"[1]": {"target": "PHD finger-like domain-containing protein 5A (UniProt Q7RTV0)", "sequence (Q7RTV0 whole entry, the tested form may be a part)": "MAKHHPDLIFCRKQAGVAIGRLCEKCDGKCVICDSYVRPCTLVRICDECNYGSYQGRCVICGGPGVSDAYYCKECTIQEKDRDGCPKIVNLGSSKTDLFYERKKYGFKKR"}, "[2]": {"target": "Small nuclear ribonucleoprotein Sm D2 (UniProt P62316)", "sequence (P62316 whole entry)": "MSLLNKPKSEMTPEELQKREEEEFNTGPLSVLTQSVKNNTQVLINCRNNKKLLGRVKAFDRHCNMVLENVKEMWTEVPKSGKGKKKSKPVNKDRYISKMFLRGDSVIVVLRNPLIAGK"}, "[3]": {"target": "Splicing factor 3B subunit 5 (UniProt Q9BWJ5)", "sequence (Q9BWJ5 whole entry)": "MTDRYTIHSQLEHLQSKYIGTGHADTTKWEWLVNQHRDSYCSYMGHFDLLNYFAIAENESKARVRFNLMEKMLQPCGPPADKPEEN"}, "THO complex subunit 4": {"target": "THO complex subunit 4 (UniProt Q86V81)"}}, "data": [{"substance": "Splicing factor 3B subunit 1, O75533", "values": [{"measurement": "listed as a hit", "setting": "[1]", "value": "yes"}]}, {"substance": "Small nuclear ribonucleoprotein F, P62306", "values": [{"measurement": "listed as a hit", "setting": "[2]", "value": "yes"}]}, {"substance": "PHD finger-like domain-containing protein 5A, Q7RTV0", "values": [{"measurement": "listed as a hit", "setting": "[3]", "value": "yes"}]}, {"substance": "Enhancer of rudimentary homolog, P84090", "values": [{"measurement": "listed as a hit", "setting": "THO complex subunit 4", "value": "yes"}]}]}
